Compound activity (PubChem)
A selection: hits, their analogues and other compounds. The true share with any hit is near 19%.
HT1080 IDH1KD tx: qHTS for induction of synthetic lethality in tumor cells producing 2HG: qHTS for the HT-1080-IDH1KD cell line; HT-1080 IDH1 knockdown viability, ATP luminescence, 48 h; actives 2% (n = 360,000); Potency, µM (series often up to 46.1 µM), without a hit: at the top dose activity, negative = toxicity, usual class: cytotoxic; AID 686971, 2013;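 note: potency is the fitted concentration of half-maximal effect; 0% = DMSO wells and -100% = cell-free medium wells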
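In this qHTS, HT-1080 cells depleted of IDH1 are exposed for 48 h at 37 °C to compound titrations. Toxicity is scored from CellTiter-Glo luminescence, with DMSO as full viability and medium alone as none.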
TDP1 cell CPT: qHTS for Inhibitors of human tyrosyl-DNA phosphodiesterase 1 (TDP1): qHTS in cells in presence of CPT; chicken DT40 Tdp1-/-;hTDP1 cells + 20 nM CPT, ATP luminescence, 48 h; Potency, µM (top dose mostly 46.2 µM), inactives show at the highest dose activity change, negative = growth inhibition, hits mostly inhibitors; actives 12% (n = 420,000); AID 686979, 2013; note: potency is the fitted concentration of half-maximal effect; nearly all actives have a fitted effect of over 55% in size
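Chicken DT40 Tdp1-/- cells stably complemented with human TDP1 were seeded at 400 cells/well in medium containing 20 nM camptothecin, exposed to pin-transferred compounds, and grown at 37 °C for at least 48 hr. Viability was read as ATP luminescence.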
IL-1B inflam inh: qHTS for Inhibitors of Inflammasome Signaling: IL-1-beta AlphaLISA Primary Screen. activity change, % at 57.5 µM. actives 4.7% (n = 360,000). AID 743279, 2014. THP-1 LPS/ATP IL-1B secretion, AlphaLISA, 16 h; active compounds read low; in the data active = activity change below about -50%; inconclusive = mostly about -30% to -49%
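THP-1 cells pretreated 1 hr with compounds (up to 57.5 uM final), then stimulated with LPS (250 ng/mL final) plus ATP (1.25 mM final); secreted IL-1B measured by AlphaLISA after 16 hr, decreased signal indicating inhibition.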
TDP1 cell noCPT: qHTS for Inhibitors of human tyrosyl-DNA phosphodiesterase 1 (TDP1): qHTS in cells in absence of CPT | DT40 Tdp1-/- hTDP1 cells, no CPT, ATP luminescence, 48 h | AID 686978, 2013 | actives 15% (n = 420,000) | Potency, µM (series often up to 46.2 µM), for inactives: at the highest dose activity change, negative = growth inhibition, usual class: inhibitors; note: potency is the fitted concentration of half-maximal effect; nearly all actives have a fitted effect of over 55% in size
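Stably hTDP1-transfected Tdp1-null chicken DT40 cells were treated with library compounds minus camptothecin and grown for at least 48 hr at 37 °C, after which cellular ATP was quantified by luminescence.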
HT1080NT lethal: qHTS for induction of synthetic lethality in tumor cells producing 2HG: qHTS for the HT-1080-NT fibrosarcoma cell line; actives 1.6% (n = 360,000); Potency, µM (top dose mostly 46.1 µM), inactives show at the top dose activity, negative = less viability, most hits filed as cytotoxic; HT-1080-NT fibrosarcoma viability, CellTiter-Glo ATP luminescence, 48 h;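 note: NT is the 2HG producing partner of a matched IDH1 knockdown line; potency is the fitted concentration of half-maximal effect; 0% = DMSO-treated cells and -100% = media-only wells without cells; nearly all actives have a fitted effect of over 55% in size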
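750 cells/well, RPMI + 5% FBS; 2 h settle, compound pin-transfer, 48 h at 37 degrees C. CellTiter-Glo 10 min RT, luminescence. Normalized to DMSO and media-only wells.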
Starred values were filed as active, the others as inactive; i = inactive; ? = inconclusive; · = no result given; [ ] = dose if it differs, or a comment. Unless noted, calls come from the whole dose curve; as a rule, active = well fitted curve in the direction sought with a large enough effect; inconclusive = small, poorly fitted or top-dose-only effect, or another doubt; inactive = no such curve, though single readings can be large; an effect the other way counts as inactive or inconclusive. Unless noted, % is set by controls: 0 for no effect and ±100 for the full control effect.

SMILES	HT1080 IDH1KD tx	TDP1 cell CPT	IL-1B inflam inh	TDP1 cell noCPT	HT1080NT lethal
CCC(C(=O)NCc1ccc2c(c1)CCN2C(=O)c1ccc(F)cc1)c1ccccc1 (centres undefined)	·	4%	·	1%	·
COc1ccc(C(=O)Nc2ccccc2-c2nc3ccccc3s2)c(OC)c1	·	18µM*	·	16µM*	·
COc1ccc(N(CC(=O)NCc2ccc(C)cc2)S(=O)(=O)c2c(C)[nH]c(=O)[nH]c2=O)cc1	10%	-4%	9	3%	12%
Cc1cccc(OCC(=O)Nc2cc(C)on2)c1	20%	3%	12	18%	25%
CN1CCN(c2ncc3c(n2)CCN(Cc2ccc(Br)s2)C3)CC1	·	23µM*	·	15µM*	·
O=c1c2sc3ccccc3c2[nH]c(=S)n1CCN1CCOCC1	13%	14%	52	5%	11%
CC1CCCN(C(=O)CSc2nnc(-c3cccnc3)n2C2CCCCC2)C1 (centres undefined)	9%	-24%	-1	-17%	-4%
O=C(N/N=C/c1ccncc1)c1ccccn1	-15%	-11%	8	6%	-13%
CCOc1ccc(C(=O)CCN2CCCCC2)cc1	-22%	21µM*	-6	?	?
Cc1ccc(CSc2nnc(-c3cccc(S(=O)(=O)N4CCOCC4)c3)n2CC(C)C)cc1	-17%	13µM*	?	8.2µM*	-5%
N/C(=N\c1nc2ccccc2o1)NC(=O)/C=C/c1ccccc1	-23%	?	-12	18µM*	?
CCCc1c(-c2cccc(F)c2)ncn1Cc1ccccc1OC	?	9.2µM*	19	8.2µM*	?
COC(=O)C1=C(C)NC(=O)CC1c1ccccc1F (centres undefined)	5%[9.24 µM]	1%	9	-6%	-1%
C[C@@H]1[C@H]2[C@@H](O[C@@H]3O[C@H](CO)[C@@H](O)[C@H](O)[C@H]3O)OC=C(C(=O)O)[C@H]2C[C@@H]1O	-3%	7.3µM*	4	7.3µM*	?
C[n+]1cccc2ccc3c(c21)OC(N)=C(C#N)C3c1ccccc1 (centres undefined)	?	25%	·	?	?
O=C(CCNc1ccc(Cl)cc1)c1cccs1	-6%	26µM*	?	15µM*	0%
CC(C)=CC1C(C(=O)Nc2ccc(S(=O)(=O)N3CCOCC3)cc2)C1(C)C (centres undefined)	-18%	?	-64*	?	-25%
Cc1ccc(Nc2cc(C(=O)NCCCN3CCOCC3)c3ccccc3n2)cc1C	?	?	5	?	23µM*
CCCC(=O)c1ccc(N2CCCCC2)c(F)c1	30%	7%	-6	2%	27%
COc1cccc(NC(=O)CCN2C(=O)C3CC=CCC3C2=O)c1 (centres undefined)	-17%	-7%	-4	16%	1%
Cc1csc(NC(=O)CSc2nnc(C)s2)n1	4%	-2%	0	-19%	5%
CCOC(=O)N1CCC(NC(=O)c2cnn(-c3ccc(C)cc3C)c2C2CCN(C(=O)OC(C)(C)C)CC2)CC1	·	-27%	·	-24%	·
COC(=O)c1ccc2nc(NC(=O)C(C)(C)C)sc2c1	?	?	0	?	18µM*
COc1cccc(-c2cc(N3CCN(C(=O)c4ccoc4)CC3)n3nc(-c4cccc(Cl)c4)cc3n2)c1	-2%	15µM*	-6	8.2µM*	0%
Cc1ccnc(SCC(=O)N2CCc3ccccc32)n1	5%	-11%	-5	-12%	16%
SMILES	HT1080 IDH1KD tx	TDP1 cell CPT	IL-1B inflam inh	TDP1 cell noCPT	HT1080NT lethal
COCCNC(=O)C1CCN(c2nc3ccccc3nc2C(F)(F)F)CC1	·	?	·	-20%	·
Cn1c(=O)c2ncn(CC(=O)Nc3cccc(-c4nc5ccccc5s4)c3)c2n(C)c1=O	-2%	15µM*	39	15µM*	?
COc1cc(/C=N/NC(=O)c2ccc(CN3c4cccc5cccc(c45)S3(=O)=O)cc2)cc(OC)c1O	-13%	?	51	16µM*	-30%
OC1(c2cccc(C(F)(F)F)c2)CCN(Cc2nnnn2Cc2ccccc2)CC1	-25%	?	-70*	?	-10%
COc1ccc(N2CCN(C(=O)CSc3nc(-c4ccc(C(C)C)cc4)no3)CC2)cc1	·	18µM*	·	12µM*	·
CCN(CC(=O)NCc1cccs1)C(=O)c1ccc(S(=O)(=O)Nc2cccc(C)c2C)cc1	-7%	?	8	?	-9%
Cc1cc(C(=O)NNC(=O)c2ccc(Cl)cc2Cl)c(C)o1	0%	-12%	-13	-9%	1%
COc1ccc2[nH]cc(CCNc3nc(-c4ccc(C(=O)N(C)C)cc4)nc4ccccc34)c2c1	·	21µM*	·	7.3µM*	·
O=C(Nc1nc(-c2cc(Cl)sc2Cl)cs1)c1ccc(Br)s1	5%	18µM*	-27	16µM*	15%
Oc1ccc(NCc2cccc(OCc3ccccc3)c2)cc1	?	15µM*	57	21µM*	?
COc1ccccc1Nc1nc(N)nc(CSCCO)n1	3%	-9%	6	-15%	10%
COc1ccc(C2=NO[C@H]3C[C@](C(=O)NC(C)C)(S(=O)(=O)c4ccccc4)C[C@@H]23)cc1	2%	5%	14	-17%	1%
O=[N+]([O-])c1ccc2c(c1)-c1ccccc1C2O (centres undefined)	9%	?	?	13µM*	19%
CC(=O)c1ccc(N2CCN(C(=O)C(=O)c3cn(CC(=O)N4CCCCCC4)c4ccccc34)CC2)cc1	-1%	23µM*	i	13µM*	3%
N#Cc1ccc(NC(=O)COC(=O)C2Cc3ccccc3CN2C(=O)c2ccccc2)cc1 (centres undefined)	1%	9.2µM*	-8	16µM*	-16%
CC(C)(C)c1ccc(OCCSc2nc(-c3cccs3)nc3cc(=O)[nH]n23)cc1	·	18µM*	·	?	·
CC1=NCC(C)c2c1[nH]c1ccccc21 (centres undefined)	0%	-6%	-7	?	-5%
c1ccc(CNc2nc(-c3ccccc3)nc3ccccc23)cc1	?	-18%	-89*	-20%	-27%
